# Assay results from PubChem BioAssay AID1159580 (chemical genetic matrix, 2015).
# Where “and” joins values, the source holds several entries; their conditions need not be identical. Equal values may be shown once. Screen size: about 5,500 compounds; about 2,000 (36%) were called active. Roughly 18% stayed inconclusive and do not appear here. The list shows a part of the results. Unmarked numbers belong to inactive results. Rule as the data show it: active = normalized growth mostly below about 0.91 (no sharp cut-off); inconclusive = no clear call, values can overlap the other calls; inactive = mostly above about 0.92.
# Assay: chemical genetic growth profiling, strain panel (AID 1159580);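 also: tested at 20 µM; growth read once vehicle control cultures reached saturation at 30 °C; 1 = growth at the plate median or of vehicle wells; lower values mean less growth of the strain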
# Settings: S. cerevisiae deletion strains, growth OD
compound,measurement,setting,value
NCCCCCC(=O)O,normalized growth,"locus YAL013W, strain DEP1, stronger effect = lower value",0.951
same,normalized growth,"locus YAL021C, strain ccr4, stronger effect = lower value",0.99
same,normalized growth,"locus YAL026C, strain drs2, stronger effect = lower value",1
same,normalized growth,"locus YAL030W, strain snc1, stronger effect = lower value",0.989
same,normalized growth,"locus YAL040C, strain CLN3, stronger effect = lower value",0.979
same,normalized growth,"locus YBL061C, strain skt5, stronger effect = lower value",1
same,normalized growth,"locus YBR009C, strain hhf1, stronger effect = lower value",1
same,normalized growth,"locus YBR021W, strain FUR4, stronger effect = lower value",0.706 (active)
same,normalized growth,"locus YBR023C, strain chs3, stronger effect = lower value",1
same,normalized growth,"locus YBR171W, strain sec66, stronger effect = lower value",0.991
same,normalized growth,"locus YBR229C, strain ROT2, stronger effect = lower value",0.988
same,normalized growth,"locus YBR231C, strain swc5, stronger effect = lower value",1.01
same,normalized growth,"locus YBR279W, strain paf1, stronger effect = lower value",0.996
same,normalized growth,"locus YCL011C, strain gbp2, stronger effect = lower value",0.994
same,normalized growth,"locus YCL016C, strain dcc1, stronger effect = lower value",1.01
same,normalized growth,"locus YCL029C, strain bik1, stronger effect = lower value",0.999
same,normalized growth,"locus YCL061C, strain MRC1 (second series), stronger effect = lower value",0.983
same,normalized growth,"locus YCL069W, strain vba3, stronger effect = lower value",0.995
same,normalized growth,"locus YCR088W, strain abp1, stronger effect = lower value",0.995
same,normalized growth,"locus YDL005C, strain med2, stronger effect = lower value",1.01
same,normalized growth,"locus YDL035C, strain GPR1, stronger effect = lower value",0.963
same,normalized growth,"locus YDL040C, strain nat1, stronger effect = lower value",0.997
same,normalized growth,"locus YDL074C, strain BRE1, stronger effect = lower value",0.964
same,normalized growth,"locus YDL101C, strain DUN1, stronger effect = lower value",1.01
same,normalized growth,"locus YDL134C, strain PPH21, stronger effect = lower value",0.979
same,normalized growth,"locus YDL185W, strain tfp1, stronger effect = lower value",1.01
same,normalized growth,"locus YDL192W, strain arf1, stronger effect = lower value",1.01
same,normalized growth,"locus YDR001C, strain nth1, stronger effect = lower value",1.03
same,normalized growth,"locus YDR069C, strain doa4, stronger effect = lower value",1.01
same,normalized growth,"locus YDR101C, strain arx1, stronger effect = lower value",0.981
same,normalized growth,"locus YDR137W, strain rgp1, stronger effect = lower value",0.972
same,normalized growth,"locus YDR150W, strain NUM1, stronger effect = lower value",0.974
same,normalized growth,"locus YDR159W, strain sac3, stronger effect = lower value",1
same,normalized growth,"locus YDR162C, strain NBP2, stronger effect = lower value",0.985
same,normalized growth,"locus YDR195W, strain ref2",0.976
same,normalized growth,"locus YDR297W, strain sur2, stronger effect = lower value",0.998
same,normalized growth,"locus YDR318W, strain mcm21, stronger effect = lower value",1.01
same,normalized growth,"locus YDR334W, strain swr1, stronger effect = lower value",1.02
same,normalized growth,"locus YDR335W, strain msn5, stronger effect = lower value",1.01
same,normalized growth,"locus YDR363W, strain ESC2, stronger effect = lower value",1.01
same,normalized growth,"locus YDR388W, stronger effect = lower value",0.998
same,normalized growth,"locus YDR392W, strain spt3, stronger effect = lower value",0.965
same,normalized growth,"locus YDR502C, strain sam2, stronger effect = lower value",1
same,normalized growth,"locus YEL003W, strain gim4, stronger effect = lower value",1
same,normalized growth,"locus YEL037C, strain rad23, stronger effect = lower value",0.999
same,normalized growth,"locus YEL061C, strain CIN8 (second series), stronger effect = lower value",1
same,normalized growth,"locus YEL061C, strain CIN8, stronger effect = lower value",0.995
same,normalized growth,"locus YER002W, strain NOP16, stronger effect = lower value",0.992
same,normalized growth,"locus YER015W, strain faa2, stronger effect = lower value",1
same,normalized growth,"locus YER016W, strain bim1, stronger effect = lower value",0.966
same,normalized growth,"locus YER110C, stronger effect = lower value",1.01
same,normalized growth,"locus YER111C, strain swi4, stronger effect = lower value",1.01
same,normalized growth,"locus YER155C, strain BEM2 (second series), stronger effect = lower value",0.976
same,normalized growth,"locus YER155C, strain BEM2, stronger effect = lower value",0.992
same,normalized growth,"locus YER167W, strain BCK2, stronger effect = lower value",0.99
same,normalized growth,"locus YFR010W, strain ubp6, stronger effect = lower value",1.03
same,normalized growth,"locus YGL078C, strain dbp3, stronger effect = lower value",1
same,normalized growth,"locus YGL086W, strain mad1, stronger effect = lower value",1
same,normalized growth,"locus YGL167C, strain pmr1, stronger effect = lower value",1
same,normalized growth,"locus YGL173C, strain kem1, stronger effect = lower value",1
same,normalized growth,"locus YGL227W, strain vid30, stronger effect = lower value",0.998
same,normalized growth,"locus YGL240W, strain doc1, stronger effect = lower value",1.03
same,normalized growth,"locus YGL248W, strain PDE1, stronger effect = lower value",0.987
same,normalized growth,"locus YGL253W, strain hxk2, stronger effect = lower value",1
same,normalized growth,"locus YGR078C, strain PAC10, stronger effect = lower value",0.997
same,normalized growth,"locus YGR135W, strain pre9, stronger effect = lower value",1
same,normalized growth,"locus YGR252W, strain gcn5, stronger effect = lower value",0.907
same,normalized growth,"locus YHR013C, strain ard1, stronger effect = lower value",1
same,normalized growth,"locus YHR027C, strain rpn1, stronger effect = lower value",0.999
same,normalized growth,"locus YHR030C, strain SLT2, stronger effect = lower value",0.999 and 1
same,normalized growth,"locus YHR079C, strain IRE1 (second series), stronger effect = lower value",1.01
same,normalized growth,"locus YHR079C, strain IRE1, stronger effect = lower value",1.04
same,normalized growth,"locus YHR094C, strain hxt1, stronger effect = lower value",1
same,normalized growth,"locus YHR129C, strain ARP1, stronger effect = lower value",0.998
same,normalized growth,"locus YHR142W, strain chs7, stronger effect = lower value",1
same,normalized growth,"locus YHR200W, strain rpn10, stronger effect = lower value",1.01
same,normalized growth,"locus YIL066C, strain RNR3, stronger effect = lower value",0.962
same,normalized growth,"locus YIL073C, strain SPO22, stronger effect = lower value",1.03
same,normalized growth,"locus YIL125W, strain kgd1, stronger effect = lower value",1.01
same,normalized growth,"locus YIR030C, strain dcg1, stronger effect = lower value",1.01
same,normalized growth,"locus YJL092W, strain hpr5, stronger effect = lower value",1.03
same,normalized growth,"locus YJL095W, strain BCK1 (second series), stronger effect = lower value",0.985
same,normalized growth,"locus YJL095W, strain BCK1, stronger effect = lower value",0.995 and 1.03
same,normalized growth,"locus YJL115W, strain asf1, stronger effect = lower value",1.01
same,normalized growth,"locus YJL129C, strain trk1, stronger effect = lower value",1.01
same,normalized growth,"locus YJL134W, strain LCB3, stronger effect = lower value",0.992
same,normalized growth,"locus YJL154C, strain vps35, stronger effect = lower value",0.998
same,normalized growth,"locus YJL164C, strain tpk1, stronger effect = lower value",0.996
same,normalized growth,"locus YJL166W, strain qcr8, stronger effect = lower value",1.02
same,normalized growth,"locus YJL168C, strain set2, stronger effect = lower value",1.01
same,normalized growth,"locus YJL187C, strain SWE1 (second series), stronger effect = lower value",0.992
same,normalized growth,"locus YJR043C, strain POL32, stronger effect = lower value",0.952
same,normalized growth,"locus YJR066W, strain TOR1, stronger effect = lower value",0.993
same,normalized growth,"locus YKL009W, strain mrt4, stronger effect = lower value",1.04
same,normalized growth,"locus YKL068W, stronger effect = lower value",0.994
same,normalized growth,"locus YKL085W, strain MDH1 (second series), stronger effect = lower value",1.01
same,normalized growth,"locus YKL085W, strain MDH1, stronger effect = lower value",1.01
same,normalized growth,"locus YKL160W, strain elf1, stronger effect = lower value",0.996
same,normalized growth,"locus YKR001C, strain vps1, stronger effect = lower value",1.04
same,normalized growth,"locus YKR026C, strain gcn3, stronger effect = lower value",1
same,normalized growth,"locus YKR091W, strain srl3, stronger effect = lower value",0.993
same,normalized growth,"locus YLL001W, strain dnm1, stronger effect = lower value",1
same,normalized growth,"locus YLL026W, stronger effect = lower value",1
same,normalized growth,"locus YLL041C, strain sdh2, stronger effect = lower value",0.999
same,normalized growth,"locus YLR027C, strain aat2, stronger effect = lower value",1
same,normalized growth,"locus YLR039C, strain RIC1, stronger effect = lower value",1.01
same,normalized growth,"locus YLR058C, strain SHM2, stronger effect = lower value",0.992
same,normalized growth,"locus YLR102C, strain apc9, stronger effect = lower value",1
same,normalized growth,"locus YLR113W, strain HOG1, stronger effect = lower value",1.02
same,normalized growth,"locus YLR221C, strain rsa3, stronger effect = lower value",0.987
same,normalized growth,"locus YLR258W, strain gsy2, stronger effect = lower value",0.995
same,normalized growth,"locus YLR262C, strain YPT6 (second series), stronger effect = lower value",0.996
same,normalized growth,"locus YLR262C, strain YPT6, stronger effect = lower value",1.05
same,normalized growth,"locus YLR268W, strain sec22, stronger effect = lower value",0.991
same,normalized growth,"locus YLR320W, strain mms22, stronger effect = lower value",0.992
same,normalized growth,"locus YLR330W, strain CHS5, stronger effect = lower value",0.997
same,normalized growth,"locus YLR342W, strain FKS1 (second series), stronger effect = lower value",0.942
same,normalized growth,"locus YLR342W, strain FKS1, stronger effect = lower value",1.01
same,normalized growth,"locus YLR357W, strain rsc2, stronger effect = lower value",1.02
same,normalized growth,"locus YLR370C, strain arc18, stronger effect = lower value",1.02
same,normalized growth,"locus YLR371W, strain rom2, stronger effect = lower value",1.01
same,normalized growth,"locus YLR384C, strain iki3, stronger effect = lower value",1.01
same,normalized growth,"locus YLR418C, strain cdc73, stronger effect = lower value",0.958
same,normalized growth,"locus YML016C, strain PPZ1, stronger effect = lower value",0.996
same,normalized growth,"locus YML032C, strain rad52, stronger effect = lower value",1.01
same,normalized growth,"locus YML120C, strain ndi1, stronger effect = lower value",1
same,normalized growth,"locus YML124C, strain tub3, stronger effect = lower value",1
same,normalized growth,"locus YMR058W, strain fet3, stronger effect = lower value",1.02
same,normalized growth,"locus YMR078C, strain ctf18, stronger effect = lower value",1.02
same,normalized growth,"locus YMR125W, strain sto1, stronger effect = lower value",0.988
same,normalized growth,"locus YMR129W, stronger effect = lower value",0.998
same,normalized growth,"locus YMR205C, strain PFK2, stronger effect = lower value",1
same,normalized growth,"locus YMR223W, strain ubp8, stronger effect = lower value",1.01
same,normalized growth,"locus YMR231W, strain pep5, stronger effect = lower value",1
same,normalized growth,"locus YMR263W, strain SAP30, stronger effect = lower value",0.99 and 0.985
same,normalized growth,"locus YMR307W, strain GAS1, stronger effect = lower value",0.893
same,normalized growth,"locus YNL067W, strain RPL9B, stronger effect = lower value",0.977
same,normalized growth,"locus YNL071W, strain lat1, stronger effect = lower value",0.991
same,normalized growth,"locus YNL128W, strain TEP1, stronger effect = lower value",1
same,normalized growth,"locus YNL153C, strain GIM3, stronger effect = lower value",0.995 and 0.976
same,normalized growth,"locus YNL175C, strain NOP13, stronger effect = lower value",0.985
same,normalized growth,"locus YNL183C, strain NPR1, stronger effect = lower value",0.978
same,normalized growth,"locus YNL197C, strain WHI3, stronger effect = lower value",1.01
same,normalized growth,"locus YNL209W, strain ssb2, stronger effect = lower value",0.998
same,normalized growth,"locus YNL224C, strain SQS1, stronger effect = lower value",1.02
same,normalized growth,"locus YNL233W, strain BNI4, stronger effect = lower value",0.994
same,normalized growth,"locus YNL248C, strain rpa49, stronger effect = lower value",0.926
same,normalized growth,"locus YNL250W, strain rad50, stronger effect = lower value",1.01
same,normalized growth,"locus YNL271C, strain bni1, stronger effect = lower value",1.02
same,normalized growth,"locus YNL298W, strain CLA4, stronger effect = lower value",1
same,normalized growth,"locus YNL307C, strain MCK1, stronger effect = lower value",0.998
same,normalized growth,"locus YNL322C, strain KRE1 (second series), stronger effect = lower value",1.02
same,normalized growth,"locus YNR049C, strain mso1, stronger effect = lower value",1.02
same,normalized growth,"locus YNR052C, strain pop2, stronger effect = lower value",1.01
same,normalized growth,"locus YOL012C, strain htz1",0.774
same,normalized growth,"locus YOL147C, strain pex11, stronger effect = lower value",1.01
same,normalized growth,"locus YOR001W, strain rrp6, stronger effect = lower value",1.01
same,normalized growth,"locus YOR061W, strain CKA2, stronger effect = lower value",0.994
same,normalized growth,"locus YOR069W, strain VPS5, stronger effect = lower value",0.994
same,normalized growth,"locus YOR070C, strain gyp1, stronger effect = lower value",0.986
same,normalized growth,"locus YOR080W, strain dia2, stronger effect = lower value",1
same,normalized growth,"locus YOR083W, strain WHI5 (second series), stronger effect = lower value",0.991
same,normalized growth,"locus YOR083W, strain WHI5, stronger effect = lower value",1
same,normalized growth,"locus YOR106W, strain vam3, stronger effect = lower value",1.02
same,normalized growth,"locus YOR136W, strain idh2, stronger effect = lower value",1.03
same,normalized growth,"locus YOR144C, strain elg1, stronger effect = lower value",1
same,normalized growth,"locus YOR184W, strain ser1, stronger effect = lower value",1
same,normalized growth,"locus YOR231W, strain MKK1, stronger effect = lower value",1.04
same,normalized growth,"locus YOR265W, strain rbl2, stronger effect = lower value",0.994
same,normalized growth,"locus YOR270C, strain vph1, stronger effect = lower value",1.01
same,normalized growth,"locus YOR290C, strain snf2, stronger effect = lower value",0.992
same,normalized growth,"locus YOR316C, strain cot1, stronger effect = lower value",1
same,normalized growth,"locus YPL051W, strain arl3, stronger effect = lower value",1
same,normalized growth,"locus YPL055C, strain LGE1, stronger effect = lower value",0.959 and 1.01
same,normalized growth,"locus YPL078C, strain atp4, stronger effect = lower value",1.01
same,normalized growth,"locus YPL106C, strain sse1, stronger effect = lower value",1
same,normalized growth,"locus YPL240C, strain hsp82, stronger effect = lower value",1.02
same,normalized growth,"locus YPL256C, strain CLN2, stronger effect = lower value",1.04
same,normalized growth,"locus YPR119W, strain clb2, stronger effect = lower value",1.01
same,normalized growth,"locus YPR141C, strain kar3, stronger effect = lower value",1.02
same,normalized growth,"locus YPR163C, strain tif3, stronger effect = lower value",1
same,normalized growth,"locus YPR167C, strain met16, stronger effect = lower value",1.01
same,normalized growth,"strain wtn01, stronger effect = lower value",0.997
